Source: PubChem BioAssay
In the library only some 1.9% were active in any assay of this set; here they are far more common.
ClpP mod: qHTS Assay for Activators of ClpP; ATP-dependent Clp protease proteolytic subunit (Bacillus subtilis (strain 168)), P80244; purified B. subtilis ClpP, FRET peptide cleavage, 20 min; Potency, µM (top dose mostly 57.5 µM), without a hit: top-dose activity change, negative = active; 340,000 compounds, 1.9% hits; active = well fitted falling curve with a large enough effect; inconclusive = small, poorly fitted or top-dose-only effect; inactive = no such curve, though single readings can be large or run the other way; also: potency is read from the fitted curve at half-maximal effect; the source files actives as falling curves though it sought activators and does not explain the sign; nearly all actives have a fitted effect of over 65% in size
Target sequence (P80244 whole entry, looked up): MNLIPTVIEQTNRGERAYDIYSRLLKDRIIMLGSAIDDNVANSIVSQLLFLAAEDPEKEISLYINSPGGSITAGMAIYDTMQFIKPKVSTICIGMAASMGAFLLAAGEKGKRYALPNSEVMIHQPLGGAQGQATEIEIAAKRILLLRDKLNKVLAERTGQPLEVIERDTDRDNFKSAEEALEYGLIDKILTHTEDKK
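ClpP 10 microg/mL final, pH 8 Tris/KCl buffer with BSA, glycerol, Tween-20; compound pinned in; FRET-FV substrate; RT 20 min; Ex320/Em430; ΔFRET vs ADEP 5.8 microM, DMSO, no enzyme.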
Menin-MLL FL inh: qHTS Assay for Inhibitors Targeting the Menin-MLL Interaction in MLL Related Leukemias: Competition With Fluorescein Labeled MLL-derived Peptide | AID 1766, 2009 | 290,000 tested, under 10 active | Fluorescence polarization, fluorescein-MLL peptide displacement from menin | FP activity change, % at 61.4 µM; active = well fitted curve in the direction sought with a large enough effect in the polarisation, not every such curve was filed as active; inconclusive = small, poorly fitted or top-dose-only effect, or effect the other way, or a change in a side signal; inactive = no such curve, though single readings can be large or run the other way; the % refers to the polarisation; also: % of control where 0% means no effect
CXXC DNA block: qHTS Fluorescence Polarization Assay for Inhibitors of MLL CXXC domain - DNA interaction. MLL-CXXC / FITC-HOXA9 DNA fluorescence polarization. 290,000 compounds, 0.037% hits. AID 2662, 2010. Histone-lysine N-methyltransferase 2A (Homo sapiens), Q03164. Potency, µM (doses to about 115 µM), without a hit: at the highest dose activity change, negative = inhibition, usual class: inhibitors; active = well fitted inhibition curve with a large enough effect in the polarisation, with a control signal flat, not every such curve was filed as active; inconclusive = small, poorly fitted or top-dose-only effect, or effect the other way, or a change in a side signal; inactive = no such curve, though single readings can be large or run the other way; the % refers to the polarisation; also: potency is read from the fitted curve at half-maximal effect
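Steps: dispense CXXC domain solution (7 uM) → pin compounds or unlabeled HOX-A9 DNA control → 5 min ambient → add FLSN-HOX-A9 solution (50 nM) → spin → 30 min ambient → fluorescence polarization. Tris pH 7.5/NaCl/DTT/BSA buffer.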
Menin MLL FP TR: qHTS Assay for Inhibitors Targeting the Menin-MLL Interaction in MLL Related Leukemias: Competition With Texas Red Labeled MLL-derived Mutant Peptide. Menin + Texas Red MLL mutant peptide, fluorescence polarization. 270,000 compounds, 0.23% hits. O00255. Potency, µM (highest dose often 61.6 µM), inactives show at the highest dose FP activity change, negative = inhibition, most hits filed as inhibitors; active = well fitted inhibition curve with a large enough effect in the polarisation, with a control signal flat, not every such curve was filed as active; inconclusive = small, poorly fitted or top-dose-only effect, or effect the other way, or a change in a side signal; inactive = no such curve, though single readings can be large or run the other way; the % refers to the polarisation; also: potency is read from the fitted curve at half-maximal effect; % of control where 0% means no effect
PINK1 expr mod: A Quantitative High throughput Screen to Identify Chemical Modulators of PINK1 Expression; PINK1 immunofluorescence, high-content cytometry, 24 h; Potency, µM (highest dose often 76.6 µM), inactives show at the highest dose activation (PINK1 increase), actives largely listed as activators; 410,000 compounds, 0.2% hits; AID 624263, 2012; active = well fitted activation curve with a large enough effect; inconclusive = small, poorly fitted or top-dose-only effect; cell line not stated here; also: potency is read from the fitted curve at half-maximal effect; % of control where 0% means no effect; nearly all actives have a fitted effect of over 65% in size
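PINK1 protein level read as immunofluorescence by microplate cytometer in a fixed, stained stable cell line after 24 h exposure to five compound concentrations, with CCCP as control.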
Epigenetic derep: Quantitative High-Throughput Screen for Regulators of Epigenetic Control; murine LDR cells, GFP reporter derepression, 30 h; Potency, µM (highest dose often 53.9 µM), for inactives: at the highest dose GFP activation, actives largely listed as activators; 280,000 compounds, 0.2% hits; active = well fitted activation curve with a large enough effect; inconclusive = small, poorly fitted or top-dose-only effect; also: potency is read from the fitted curve at half-maximal effect; % of control where 0% means no effect; nearly all actives have a fitted effect of over 60% in size
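Derepression of a silenced CMV-GFP reporter in murine LDR cells is scored by enumerating GFP-positive cells with a laser-scanning microplate cytometer after 30 hours of treatment at 37 C.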
An asterisk follows results filed as active; ? = inconclusive; / = no result shown; [ ] = another dose, or the depositor's remark.

SMILES	ClpP mod	Menin-MLL FL inh	CXXC DNA block	Menin MLL FP TR	PINK1 expr mod	Epigenetic derep
O=C(CC1C(=O)NCCN1C(=O)c1ccc(Cl)cc1)Nc1ccc(F)cc1 (stereo unspecified)	31.6µM*	/	7.0%	/	-2.4%	/
CCOc1ccccc1CNC(=O)c1ccc(N2Cc3ccccc3Oc3ncccc32)s1	?	/	/	/	3.9%	5.6%
Cc1cc(O)cc(O)c1C(=O)Cc1cscn1	28.2µM*	3.3	-5.0%	-1.1%	0.3%	0.7%
CC(=O)Nc1cc(C(=O)c2ccccc2)ccc1N1CCOCC1	35.5µM*	1.7	0.8%	-11.5%	-0.7%	-0.8%
CCn1c(SCC(=O)c2c[nH]c3ccccc23)nc2cc(S(=O)(=O)N3CCOCC3)ccc21	28.2µM*	4.1	17.8%	-4.9%	3.6%	8.5%
Cc1ccc(-c2nc3cc(Cl)ccc3o2)cc1NC(=O)COc1ccccc1C	-8.3%	/	/	/	2.8%	/
COc1ccc(-n2ncc3c(NC(C)C)ncnc32)cc1	-24.3%	0.7	8.3%	2.1%	-1.4%	0.0%
N#C/C(=C/c1ccc(N2CCCCC2)o1)C(=O)Nc1ccc(Cl)cc1	3.6%	?	?	?	12.6µM*	0.631µM*
O=C(Nc1cccc(Cl)c1)Nc1nnc(-c2ccncc2)s1	-12.2%	4.5	15.8%	-11.3%	7.08µM*	1.0%
CCOc1ccc2oc(-c3ccccc3)c(C(=O)N(C)C)c2c1	25.1µM*	-1.8	4.6%	-4.7%	-4.2%[38.3 µM]	0.7%
COc1ccc2oc(-c3ccc(NC(=O)c4ccc(Cl)cc4Cl)cc3)nc2c1	35.5µM*	/	/	/	1.5%	-0.8%
COc1ccc(CN(CCN(C)C)c2ccccn2)cc1	-2.2%	?	9.5%	-14.9%	-0.4%	?
COc1ccc2oc(=O)c(-c3nc4ccc(C)cc4[nH]3)cc2c1	-5.7%	/	/	/	4.5%	11.2µM*
Cc1ncoc1C(=O)NCc1nc(-c2cccc(NC(=O)c3ccccn3)c2)oc1C	/	/	/	/	-0.1%	/
COc1cc(OC)cc(C(=O)NCC2Cc3cccc(-c4nc(C)cnc4C)c3O2)c1 (stereo unspecified)	/	/	/	/	-0.1%	/
COc1cccc2c(=O)c(C(=O)O)c[nH]c12	22.4µM*	0.6	9.6%	-0.7%	-2.0%[38.3 µM]	-3.5%
COC(=O)c1ccccc1NC(=O)Cc1nc(-c2ccc(OC)cc2)no1	28.2µM*	/	/	/	2.3%	-1.6%
O=C(Nc1cccc(O)c1)C1CCCN1C(=O)OCc1ccccc1 (stereo unspecified)	28.2µM*	-2.2	-3.5%	13.3%	-3.9%	0.0%
COc1cccc(CNC(=O)c2cc3c(=O)n(Cc4cccnc4)ccc3nc2C)c1	?	/	/	/	0.5%	1.5%
CC(=O)Nc1ccc2c(c1)C(=O)N(C1CCCCC1)C2=O	25.1µM*	3.2	3.3%	-1.1%	-0.2%	-0.2%
O=C(Cn1cc([N+](=O)[O-])cn1)NC1CCCCCC1	/	1.4	-0.8%	1.5%	0.1%	/
CCOc1ccc(-c2nnc(-c3cccs3)o2)cc1OCC	115.7%	-2.3	-6.1%	-11.9%	1.7%	-2.4%
Cn1c2ccccc2n2c(=O)cc(-c3ccccc3)c(C#N)c12	-17.3%	2.0	0.2%	/	5.7%	-0.4%
CCCCOC(=O)c1ccc(NC(=O)/C(C#N)=C/c2ccc(C)o2)cc1	2.3%	/	/	/	1.8%	10µM*
CC1(C)Cc2c(C#N)c(NCCO)nc(-c3ccco3)c2CO1	/	8.0	-3.0%	/	0.5%	-0.3%
